Structures can show the parent of a compound that is named as a salt.
Legend:
Details in all cases: treatment time: 24 h
WPMY1-ACTB-RAB5A [1] = assay: lowest phenotypically active concentration; higher = less potent
In short: (§1)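 Phenotypic activity depended on meeting both a deviation and a reproducibility criterion. The fifteen gene-edited A549, HepG2 and WPMY1 reporter lines were treated at 0.3, 1, 3 or 9 µM for 24 h, four wells each, then imaged live with features normalised to solvent control wells. Deviation required ≥3 of 4 wells past the 95th percentile of control Euclidean distances, and reproducibility a median replicate Pearson correlation above the 95th percentile of non-replicates.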

A549-CANX-COX4 = assay: phenotypically active (imaging signature differs from DMSO and reproducible) at any of 0.3-9 uM (binary (1 = active, 0 = inactive)); higher = active
In short: as §1

A549-TP53BP1-CLTA = assay: as above
In short: as §1

HepG2-ACTB-RAB5A = assay: as above
In short: as §1

HepG2-CANX-COX4 = assay: as above
In short: as §1

HepG2-GM130-SQSTM1 = assay: as above
In short: as §1

HepG2-TP53BP1-CLTA = assay: as above
In short: as §1

HepG2-TUBA1B-RELA = assay: as above
In short: as §1

WPMY1-ACTB-RAB5A [2] = assay: as above
In short: as §1

WPMY1-CANX-COX4 [3] = assay: as above
In short: as §1

WPMY1-GM130-SQSTM1 [4] = assay: as above
In short: as §1

WPMY1-TP53BP1-CLTA [5] = assay: as above
In short: as §1

WPMY1-TUBA1B-RELA [6] = assay: as above
In short: as §1

WPMY1-CANX-COX4 [7] = assay: lowest phenotypically active concentration; higher = less potent
In short: as §1

WPMY1-TP53BP1-CLTA [8] = assay: as above
In short: as §1

WPMY1-TUBA1B-RELA [9] = assay: as above
In short: as §1

WPMY1-GM130-SQSTM1 [10] = assay: as above
In short: as §1

Compound | lowest phenotypically active concentration (WPMY1-ACTB-RAB5A [1]) | phenotypically active (A549-CANX-COX4) | phenotypically active (A549-TP53BP1-CLTA) | phenotypically active (HepG2-ACTB-RAB5A) | phenotypically active (HepG2-CANX-COX4) | phenotypically active (HepG2-GM130-SQSTM1) | phenotypically active (HepG2-TP53BP1-CLTA) | phenotypically active (HepG2-TUBA1B-RELA) | phenotypically active (WPMY1-ACTB-RAB5A [2]) | phenotypically active (WPMY1-CANX-COX4 [3]) | phenotypically active (WPMY1-GM130-SQSTM1 [4]) | phenotypically active (WPMY1-TP53BP1-CLTA [5]) | phenotypically active (WPMY1-TUBA1B-RELA [6]) | lowest phenotypically active concentration (WPMY1-CANX-COX4 [7]) | lowest phenotypically active concentration (WPMY1-TP53BP1-CLTA [8]) | lowest phenotypically active concentration (WPMY1-TUBA1B-RELA [9]) | lowest phenotypically active concentration (WPMY1-GM130-SQSTM1 [10])
COc1cc2nccc(Oc3ccc(NC(=O)NC4CC4)c(Cl)c3)c2cc1C(N)=O [lenvatinib] | 1 µM | 0 (inactive) | 0 (inactive) | 0 (inactive) | 0 (inactive) | 0 (inactive) | 0 (inactive) | 0 (inactive) | 1 (active) | 0 (inactive) | 0 (inactive) | 0 (inactive) | 0 (inactive) | – | – | – | –
Cc1ccc(C(=O)c2cc(O)c(O)c([N+](=O)[O-])c2)cc1 [tolcapone] | – | 0 (inactive) | 0 (inactive) | 0 (inactive) | 0 (inactive) | 0 (inactive) | 0 (inactive) | 0 (inactive) | 0 (inactive) | 0 (inactive) | 0 (inactive) | 0 (inactive) | 0 (inactive) | – | – | – | –
C[C@@H](c1ncncc1F)[C@](O)(Cn1cncn1)c1ccc(F)cc1F [voriconazole] | – | 0 (inactive) | 0 (inactive) | 0 (inactive) | 0 (inactive) | 0 (inactive) | 0 (inactive) | 0 (inactive) | 0 (inactive) | 0 (inactive) | 0 (inactive) | 0 (inactive) | 0 (inactive) | – | – | – | –
COc1cc2ncn(-c3cc(OCc4ccccc4C(F)(F)F)c(C(N)=O)s3)c2cc1OC | ≤ 0.3 µM | 1 (active) | 1 (active) | 1 (active) | 1 (active) | 1 (active) | 1 (active) | 1 (active) | 1 (active) | 1 (active) | 0 (inactive) | 1 (active) | 1 (active) | 1 µM | 1 µM | ≤ 0.3 µM | –
Nc1nc2ccc(OC(F)(F)F)cc2s1 [riluzole] | – | 0 (inactive) | 0 (inactive) | 0 (inactive) | 0 (inactive) | 0 (inactive) | 0 (inactive) | 0 (inactive) | 0 (inactive) | 0 (inactive) | 0 (inactive) | 0 (inactive) | 0 (inactive) | – | – | – | –
CCN1CCN(C(c2cccnc2)c2cc(Cl)c3cccnc3c2O)CC1 (stereo not drawn) | 9 µM | 1 (active) | 1 (active) | 1 (active) | 1 (active) | 1 (active) | 1 (active) | 1 (active) | 1 (active) | 1 (active) | 0 (inactive) | 1 (active) | 0 (inactive) | 9 µM | 9 µM | – | –
NCCNS(=O)(=O)c1cccc2cnccc12 [H-9 dihydrochloride] | 9 µM | 0 (inactive) | 0 (inactive) | 0 (inactive) | 0 (inactive) | 0 (inactive) | 0 (inactive) | 0 (inactive) | 1 (active) | 0 (inactive) | 0 (inactive) | 0 (inactive) | 0 (inactive) | – | – | – | –
Cc1cc(C(C)(C)C)c(O)c(C)c1CC1=NCCN1 [oxymetazoline] | – | 0 (inactive) | 0 (inactive) | 0 (inactive) | 0 (inactive) | 0 (inactive) | 0 (inactive) | 0 (inactive) | 0 (inactive) | 0 (inactive) | 1 (active) | 0 (inactive) | 0 (inactive) | – | – | – | 3 µM
Cc1c2oc3c(C)ccc(C(=O)NC4C(=O)NC(C(C)C)C(=O)N5CCCC5C(=O)N(C)CC(=O)N(C)C(C(C)C)C(=O)OC4C)c3nc-2c(C(=O)NC2C(=O)NC(C(C)C)C(=O)N3CCCC3C(=O)N(C)CC(=O)N(C)C(C(C)C)C(=O)OC2C)c(N)c1=O (stereo not drawn) [Actinomycin D] | ≤ 0.3 µM | 1 (active) | 1 (active) | 1 (active) | 1 (active) | 1 (active) | 1 (active) | 1 (active) | 1 (active) | 1 (active) | 1 (active) | 1 (active) | 1 (active) | ≤ 0.3 µM | ≤ 0.3 µM | ≤ 0.3 µM | ≤ 0.3 µM
CCN1CCN(c2cc(-c3ccc(F)cc3)c3c(n2)CCCCCC3)CC1 [blonanserin] | 9 µM | 0 (inactive) | 1 (active) | 1 (active) | 1 (active) | 1 (active) | 1 (active) | 1 (active) | 1 (active) | 0 (inactive) | 0 (inactive) | 1 (active) | 1 (active) | – | 9 µM | 9 µM | –
CCN1CCN(c2ccc(Nc3cc(N(C)C(=O)Nc4c(Cl)c(OC)cc(OC)c4Cl)ncn3)cc2)CC1 | 9 µM | 0 (inactive) | 0 (inactive) | 0 (inactive) | 0 (inactive) | 0 (inactive) | 0 (inactive) | 0 (inactive) | 1 (active) | 0 (inactive) | 1 (active) | 0 (inactive) | 0 (inactive) | – | – | – | 9 µM
Cc1nc(NC(=O)N2CCC[C@H]2C(N)=O)sc1-c1ccnc(C(C)(C)C(F)(F)F)c1 [alpelisib] | – | 1 (active) | 1 (active) | 1 (active) | 1 (active) | 1 (active) | 1 (active) | 1 (active) | 0 (inactive) | 1 (active) | 1 (active) | 1 (active) | 1 (active) | 3 µM | 3 µM | 9 µM | 3 µM
